Source: PubChem BioAssay AID1159580 (chemical genetic matrix, 2015)
Several values for one entry are separate records, joined by “and”; a condition that tells them apart may be missing. Identical values can stand only once. In all, about 5,500 compounds went through this assay and about 2,000 (36%) were called active. About 18% were inconclusive and are not listed. Rule as the data show it: active = normalized growth mostly below about 0.91 (no sharp cut-off); inconclusive = no clear call, values can overlap the other calls; inactive = mostly above about 0.92. This is one part of the list.

Assay: chemical genetic growth profiling, strain panel (AID 1159580);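 also: tested at 20 µM; growth read once vehicle control cultures reached saturation at 30 °C; 1 = growth at the plate median or of vehicle wells; lower values mean less growth of the strain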
Details: S. cerevisiae deletion strains, growth OD

Measured: normalized growth

c1cc2c(cc1[C@H]1OC[C@H]3[C@@H]1CO[C@H]3c1ccc3c(c1)OCO3)OCO2
active: locus YAL026C, strain drs2, stronger effect = lower value 0.803 | locus YAL030W, strain snc1, stronger effect = lower value 0.908 | locus YBL061C, strain skt5, stronger effect = lower value 0.918 | locus YBR009C, strain hhf1, stronger effect = lower value 0.904 | locus YBR023C, strain chs3, stronger effect = lower value 0.906 | locus YCL011C, strain gbp2, stronger effect = lower value 0.881 | locus YCL016C, strain dcc1, stronger effect = lower value 0.911 | locus YCL069W, strain vba3, stronger effect = lower value 0.919 | locus YCR088W, strain abp1, stronger effect = lower value 0.911 | locus YDL040C, strain nat1, stronger effect = lower value 0.92 | locus YDL134C, strain PPH21, stronger effect = lower value 0.881 | locus YDL192W, strain arf1, stronger effect = lower value 0.877 | locus YDR001C, strain nth1, stronger effect = lower value 0.889 | locus YDR101C, strain arx1, stronger effect = lower value 0.895 | locus YDR137W, strain rgp1, stronger effect = lower value 0.492 | locus YDR159W, strain sac3, stronger effect = lower value 0.856 | locus YDR297W, strain sur2, stronger effect = lower value 0.905 | locus YDR318W, strain mcm21, stronger effect = lower value 0.867 | locus YDR334W, strain swr1, stronger effect = lower value 0.861 | locus YDR388W, stronger effect = lower value 0.923 | locus YDR392W, strain spt3, stronger effect = lower value 0.371 | locus YDR502C, strain sam2, stronger effect = lower value 0.869 | locus YEL003W, strain gim4, stronger effect = lower value 0.911 | locus YEL061C, strain CIN8 (second series), stronger effect = lower value 0.859 | locus YEL061C, strain CIN8, stronger effect = lower value 0.724 | locus YER015W, strain faa2, stronger effect = lower value 0.925 | locus YER016W, strain bim1, stronger effect = lower value 0.908 | locus YER155C, strain BEM2 (second series), stronger effect = lower value 0.783 | locus YER155C, strain BEM2, stronger effect = lower value 0.862 | locus YER167W, strain BCK2, stronger effect = lower value 0.813 | locus YGL086W, strain mad1, stronger effect = lower value 0.845 | locus YGL167C, strain pmr1, stronger effect = lower value 0.862 | locus YGL253W, strain hxk2, stronger effect = lower value 0.845 | locus YHR027C, strain rpn1, stronger effect = lower value 0.913 | locus YHR079C, strain IRE1 (second series), stronger effect = lower value 0.902 | locus YHR094C, strain hxt1, stronger effect = lower value 0.922 | locus YHR129C, strain ARP1, stronger effect = lower value 0.911 | locus YHR142W, strain chs7, stronger effect = lower value 0.803 | locus YHR200W, strain rpn10, stronger effect = lower value 0.884 | locus YIL066C, strain RNR3, stronger effect = lower value 0.828 | locus YIL125W, strain kgd1, stronger effect = lower value 0.889 | locus YIR030C, strain dcg1, stronger effect = lower value 0.901 | locus YJL092W, strain hpr5, stronger effect = lower value 0.914 | locus YJL095W, strain BCK1 (second series), stronger effect = lower value 0.904 | locus YJL115W, strain asf1, stronger effect = lower value 0.904 | locus YJL129C, strain trk1, stronger effect = lower value 0.722 | locus YJL164C, strain tpk1, stronger effect = lower value 0.896 | locus YJL166W, strain qcr8, stronger effect = lower value 0.88 | locus YJL168C, strain set2, stronger effect = lower value 0.927
inactive: locus YAL013W, strain DEP1, stronger effect = lower value 0.93 | locus YAL021C, strain ccr4, stronger effect = lower value 0.936 | locus YBR021W, strain FUR4, stronger effect = lower value 0.961 | locus YBR171W, strain sec66, stronger effect = lower value 0.897 | locus YBR229C, strain ROT2, stronger effect = lower value 0.941 | locus YBR231C, strain swc5, stronger effect = lower value 0.922 | locus YBR279W, strain paf1, stronger effect = lower value 0.936 | locus YCL029C, strain bik1, stronger effect = lower value 0.933 | locus YCL061C, strain MRC1, stronger effect = lower value 0.93 | locus YDL005C, strain med2, stronger effect = lower value 0.915 | locus YDL035C, strain GPR1, stronger effect = lower value 0.906 | locus YDL074C, strain BRE1, stronger effect = lower value 0.874 | locus YDL101C, strain DUN1, stronger effect = lower value 0.927 | locus YDL185W, strain tfp1, stronger effect = lower value 0.93 | locus YDR069C, strain doa4, stronger effect = lower value 0.956 | locus YDR162C, strain NBP2, stronger effect = lower value 0.894 | locus YDR195W, strain ref2 1.06 | locus YDR335W, strain msn5, stronger effect = lower value 0.934 | locus YEL037C, strain rad23, stronger effect = lower value 0.926 | locus YER110C, stronger effect = lower value 0.942 | locus YER111C, strain swi4, stronger effect = lower value 0.919 | locus YFR010W, strain ubp6, stronger effect = lower value 0.938 | locus YGL078C, strain dbp3, stronger effect = lower value 0.958 | locus YGL173C, strain kem1, stronger effect = lower value 0.904 | locus YGL227W, strain vid30, stronger effect = lower value 0.926 | locus YGL240W, strain doc1, stronger effect = lower value 0.89 | locus YGL248W, strain PDE1, stronger effect = lower value 0.901 | locus YGR078C, strain PAC10, stronger effect = lower value 0.856 | locus YGR135W, strain pre9, stronger effect = lower value 0.906 | locus YGR252W, strain gcn5, stronger effect = lower value 0.897 | locus YHR013C, strain ard1, stronger effect = lower value 0.871 | locus YHR079C, strain IRE1, stronger effect = lower value 0.895 | locus YIL073C, strain SPO22, stronger effect = lower value 0.783 | locus YJL134W, strain LCB3, stronger effect = lower value 0.974 | locus YJL154C, strain vps35, stronger effect = lower value 0.936 | locus YJL187C, strain SWE1 (second series), stronger effect = lower value 0.925 | locus YJL187C, strain SWE1, stronger effect = lower value 0.932 | locus YJR043C, strain POL32, stronger effect = lower value 0.959 | locus YJR066W, strain TOR1, stronger effect = lower value 0.888
0.714 (active) and 0.956 (inactive): locus YJL095W, strain BCK1, stronger effect = lower value
0.87 (active) and 0.888 (inactive): locus YHR030C, strain SLT2, stronger effect = lower value
